What all share (settings): concentration: 1 μM, replicates: in singlicate; n = 1
Test [1] relates to ACVR2B.
Test [2] deals with ACVRL1.
Test [3] concerns T1, ADCK3.
T1 construct: gene CABC1

The test system of test [4] is ADCK4.
Test [5] has as its system AKT1.
Test [6] concerns AKT2.
The test system of test [7] is AKT3.
For test [8], the system named is ALK.
The subject of test [9] is T2, AMPK-alpha1.
T2 construct: gene PRKAA1

The subject of test [10] is T3, AMPK-alpha2.
T3 construct: gene PRKAA2

Test [11] has as its system ANKK1.
In test [12] the test system is T4, ARK5.
T4 construct: gene NUAK1

Test [13] has as its system T5, ASK1.
T5 construct: gene MAP3K5

Test [14] relates to T6, ASK2.
T6 construct: gene MAP3K6

In test [15] the test system is AURKA.
Test [16] has as its system AURKB.
Test [17] deals with AURKC.
For test [18], the system named is AXL.
Test [19] has as its system T7, BIKE.
T7 construct: gene BMP2K

Test [20] has as its system BLK.
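Note: KINOMEscan kinase panel screen.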

With `Cc1ccc(C(=O)Nc2ccc(Nc3ccnc4cc(-c5ccccn5)ccc34)cc2O)cc1.Cl` [GW440146], the “%Inh” value in test [1] is recorded as 25%; in test [2], 0%; in test [3], 0%; in test [4], 0%; in [5], 0%; in test [6], 19%. The “%Inh” value in [7] was 0%; in test [8], 27%; in [9], 4%; in test [10], 15%; in test [11] it was 33%; in test [12], 0%. Further, the “%Inh” value in [13] was 0%; in test [14], 0%; in [15] it was 29%; in test [16] it was 80%; in test [17], 90.1%; in [18], 0%. Besides, the entries for the “%Inh” value in test [19] and in test [20] were 39% and 98.4%, respectively.
Turning to `Cc1c(O)cccc1Nc1ccnc2ccc(C(F)(F)F)cc12.Cl` [GW466413], the “%Inh” value stood at 85% in test [1]; 43% in test [2]; 0% in [3]; 81% in test [4]; 0% in [5]; 0% in test [6]. Also, the “%Inh” value came out at 1% in test [7]; 25% in test [8]; 12% in test [9]; 16% in test [10]; 0% in test [11]; 10% in test [12]. Moreover, the “%Inh” value in test [13] was determined as 0%; in test [14], 0%; in test [15], 0%; in test [16] it was 34%; in [17] it was 0%; in test [18], 1%. Besides, the entries for the “%Inh” value in test [19] and in test [20] were 4% and 66%, respectively.
On to `CS(=O)(=O)c1ccc(-c2c(-c3ncn[nH]3)sc(N3CCOCC3)c2C#N)cc1`, for which the “%Inh” value in test [1] stood at 0%; in [2], 8%; in test [3], 3%; in test [4], 0%; in test [5] it was 1%; in [6], 15%. Also, the “%Inh” value in [7] amounted to 0%; in [8], 9%; in test [9] it was 22%; in [10] it was 8%; in [11], 0%; in [12], 1%. The “%Inh” value in test [13] is given as 0%; in [14] it was 0%; in [15], 22%; in test [16] it was 0%; in test [17], 2%; in [18], 0%. In addition, the “%Inh” value in test [19] was found to be 6%; in test [20], 8%.
`C[C@@H]1CCCCN1c1cc(-c2ccc3c(N)n[nH]c3c2)nc(N)n1` [GSK2258759]: the “%Inh” value in test [1] came out at 0%; in test [2], 0%; in test [3], 14%; in test [4], 20%; in [5] it was 0%; in [6] it was 0%. The “%Inh” value in test [7] worked out at 0%; in test [8], 0%; in test [9], 0%; in test [10], 0%; in test [11], 17%; in test [12] it was 0%. For the same compound, the “%Inh” value in test [13] is reported as 0%; in test [14] it was 0%; in test [15] it was 82%; in [16], 0%; in test [17], 14%; in [18] it was 0%. Moreover, the figures for the “%Inh” value in test [19] and in test [20] were 26% and 0%, respectively.
Regarding `COC(=O)c1c(-c2ccccc2)c2cc(C(=O)O)ccc2c(=O)n1Cc1ccccc1`, the “%Inh” value came to 0% in [1]; 20% in test [2]; 0% in [3]; 0% in test [4]; 0% in test [5]; 0% in test [6]. Besides, the “%Inh” value in [7] amounted to 1%; in test [8] it was 0%; in [9], 0%; in test [10], 7%; in [11] it was 0%; in [12] it was 5%. For the same compound, the “%Inh” value worked out at 0% in [13]; 0% in [14]; 0% in test [15]; 11% in test [16]; 0% in test [17]; 0% in [18]. Further, the “%Inh” value in [19] and in test [20] was 0% in each case.
Turning to `Nc1ncnc2[nH]c(-c3ccccc3)nc12` [AH5015], the “%Inh” value in test [1] came out at 0%; in test [2], 0%; in test [3], 25%; in [4] it was 12%; in [5], 0%; in [6], 9%. Further, the “%Inh” value is recorded as 0% in test [7]; 33% in test [8]; 2% in [9]; 17% in [10]; 14% in test [11]; 0% in test [12]. Moreover, the “%Inh” value is on record as 5% in test [13]; 20% in test [14]; 100% in test [15]; 24% in [16]; 14% in test [17]; 0% in test [18]. Also, the results for the “%Inh” value in [19] and in test [20] were 24% and 10%, respectively.
Regarding `CC(C)(C)c1ccc(C(=O)Nc2cn3cc(Cl)ccc3n2)cc1`, the “%Inh” value in [1] was determined as 9%; in [2] it was 0%; in [3], 5%; in test [4], 0%; in [5], 5%; in test [6], 0%. The “%Inh” value is reported as 0% in [7]; 3% in [8]; 0% in test [9]; 16% in test [10]; 0% in [11]; 0% in [12]. For the same compound, the “%Inh” value was determined as 86% in [13]; 0% in [14]; 0% in test [15]; 64% in test [16]; 17% in test [17]; 0% in [18]. The “%Inh” value in [19] and in [20] was 0% in each case.
Take `Cl.NC(=O)c1cccc(Nc2nccc(Nc3ccc(Oc4cccc(Cl)c4)c(Cl)c3)n2)c1` [GW659008]: the “%Inh” value came to 14% in test [1]; 0% in [2]; 5% in [3]; 32% in [4]; 0% in [5]; 8% in test [6]. Moreover, the “%Inh” value was 0% in test [7]; 24% in [8]; 42% in test [9]; 33% in test [10]; 0% in [11]; 0% in [12]. Moreover, the “%Inh” value was found to be 0% in test [13]; 0% in test [14]; 6% in [15]; 49% in test [16]; 21% in test [17]; 12% in test [18]. Moreover, the “%Inh” value in test [19] came out at 33%; in test [20] it was 84%.
For the compound `Cc1c(Cn2ccn3c(=O)cc(N4CCOCC4)nc23)cccc1C(F)(F)F` [GSK2289044], the “%Inh” value is 0% in [1]; 0% in test [2]; 32% in test [3]; 0% in [4]; 0% in [5]; 19% in test [6]. The “%Inh” value was found to be 86% in test [7]; 5% in test [8]; 23% in test [9]; 17% in [10]; 6% in test [11]; 9% in test [12]. Besides, the “%Inh” value was 4% in test [13]; 7% in test [14]; 7% in [15]; 0% in test [16]; 3% in test [17]; 7% in test [18]. The “%Inh” value in test [19] and in test [20] was 0% in each case.
Regarding `Cc1cccc(-c2nc(Nc3ccc4[nH]ncc4c3)c3ccccc3n2)n1` [GW857175], the “%Inh” value in [1] is 0%; in test [2], 0%; in test [3], 0%; in test [4], 0%; in test [5] it was 29%; in test [6], 55%. The “%Inh” value was determined as 0% in test [7]; 19% in test [8]; 0% in test [9]; 2% in test [10]; 0% in test [11]; 1% in [12]. For the same compound, the “%Inh” value in test [13] amounted to 0%; in test [14], 13%; in [15] it was 0%; in test [16], 3%; in test [17] it was 22%; in test [18] it was 26%. Besides, the results for the “%Inh” value in test [19] and in test [20] were 33% and 3%, respectively.

The values above are taken from publication PMC5540273 (PLoS ONE, 2017).
